Compound activity from PubChem.
TrxR1 substrate: is turned over as a substrate by rat TrxR1; AID 588456; purified TrxR1 substrate turnover, NADPH consumption readout; Potency, µM (doses to about 114 µM), for inactives: at the highest dose activity change, negative = substrate turnover; O89049; 390,000 compounds, 0.01% hits; also: nearly all actives have a fitted effect of over 50% in size
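Rat TrxR1, dispensed at 90 nM, was prereduced with 400 uM NADPH (final) for 5 min at ~22 deg C, then incubated with compound 15 min before 400 uM selenite. A first-read NADPH fluorescence drop versus no-compound background flagged substrates.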
Sfp PPTase inh: Sfp phosphopantetheinyl transferase inhibition | AID 1490 | 310,000 compounds, 3.5% hits | Potency, µM, inactives show largest response in the series, negative = inhibition, most hits filed as inhibitors | Biochemical Sfp PPTase activity, qHTS;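 also: the enzyme is Sfp with the accession as filed and its product quenches rhodamine fluorescence; 0% = enzyme reaction without inhibitor and -100% = no enzyme wells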
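Buffer: 50 mM Hepes-Na pH 7.6, 10 mM MgCl2, 0.01% Nonidet P-40, 0.01% BSA. Enzyme 15 nM, pre-exposed to compound 15 min; substrates then added and fluorescence change tracked over 30 min.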
PLK1 PBD block: PLK1 (human) polo-box domain binding inhibition. P53350. Plk1 PBD binding of FITC phosphopeptide, fluorescence polarization. 360,000 compounds, 2.8% hits. Potency, µM, for the others: max response, negative = inhibition, hits mostly inhibitors. AID 720504; also: series mostly up to about 57 µM; nearly all actives have a fitted effect of over 65% in size
IDH1 R132H inh: blocks human mutant IDH1 R132H enzyme; AID 602179; Potency, µM (top dose mostly 76.6 µM), inactives show at the top dose activity change, negative = inhibition, actives largely listed as inhibitors; O75874; IDH1-R132H enzyme, NADPH consumption, diaphorase/resazurin fluorescence; 390,000 compounds, 0.093% hits; also: nearly all actives have a fitted effect of over 65% in size
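IDH1-R132H (0.5 ug/mL) preincubated 30 min with compound, then NADPH (0.016 mM) and alpha-KG (2 mM) added; 80 min at RT, pH 7.5. Remaining NADPH coupled via diaphorase/resazurin to fluorescence (540/590 nm); concentration-response curves normalized to no-enzyme control.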
VDR inhibitor: blocks the human vitamin D receptor; P11473; VDR-SRC2-3 peptide fluorescence polarization, 2 h; Potency, µM, inactives show max response, negative = inhibition, usual class: inhibitors; 400,000 compounds, 0.93% hits
Target sequence (P11473 whole entry, looked up): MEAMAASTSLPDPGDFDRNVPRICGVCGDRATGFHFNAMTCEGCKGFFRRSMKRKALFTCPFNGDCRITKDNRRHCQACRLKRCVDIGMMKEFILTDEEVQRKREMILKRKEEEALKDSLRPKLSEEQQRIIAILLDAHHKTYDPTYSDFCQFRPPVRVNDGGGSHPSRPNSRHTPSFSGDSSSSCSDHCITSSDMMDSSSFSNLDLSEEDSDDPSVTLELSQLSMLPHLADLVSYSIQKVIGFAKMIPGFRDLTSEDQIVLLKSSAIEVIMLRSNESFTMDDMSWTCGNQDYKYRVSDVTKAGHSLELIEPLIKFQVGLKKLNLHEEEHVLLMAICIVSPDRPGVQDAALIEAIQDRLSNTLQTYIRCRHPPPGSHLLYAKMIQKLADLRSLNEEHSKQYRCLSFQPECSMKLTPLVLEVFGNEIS
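Fluorescence polarization assay of small-molecule disruption of VDR binding to coregulator peptide SRC2-3. Compounds and controls pin-transferred, then read after 2 h incubation at ambient room temperature.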
rTrxR1 inhibitor: rat TrxR1 inhibition. recombinant rTrxR1, NADPH fluorescence consumption, selenite substrate. Potency, µM (highest dose often 114 µM), for inactives: at the top dose activity change, negative = inhibition, actives largely listed as inhibitors. 390,000 compounds, 1% hits. AID 588453; also: nearly all actives have a fitted effect of over 65% in size
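Rat TrxR1 (90 nM in the dispensed reagent) was pre-reduced with 400 uM NADPH for 5 min at room temperature, then incubated with compound for 15 min. After 400 uM selenite was added, NADPH fluorescence (Ex 340/Em 450 nm) was followed for 8 min.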
* hit, by the source's call; ? = inconclusive; . = not tested or not shown; [ ] = another dose, or the depositor's remark. Compounds with a hit are over-represented: about 5.2% of the library has one in this group of screens. Calls follow the shape of the dose curve; as a rule, active = well fitted curve in the direction sought with a large enough effect; inconclusive = small, poorly fitted or top-dose-only effect, or another doubt; inactive = no such curve, though single readings can be large; an effect the other way counts as inactive or inconclusive. Unless noted, % is scaled to controls: 0 for no effect and ±100 for the full control effect; potency is read from the fitted curve at half-maximal effect.

SMILES	TrxR1 substrate	Sfp PPTase inh	PLK1 PBD block	IDH1 R132H inh	VDR inhibitor	rTrxR1 inhibitor
Cc1cc(Br)c2c(c1)/C(=C/C(=O)c1cccs1)C(=O)N2	8%[57.1 µM]	-16%	-26%	-7%	?	17%[57.1 µM]
Cc1cccc(CNC(=O)C2CCN(c3nn4cc(-c5ccc(F)cc5)nc4s3)CC2)c1	-1%	.	.	7%	9%	13%
OC[C@H]1OC(O)(CN2CCOCC2)[C@H](O)[C@@H]1O (stereo partly drawn)	.	-3%	.	.	5%	.
CC(=O)c1ccc(NC(=O)C2C3C=CC(C3=C(c3ccccc3)c3ccccc3)C2C(=O)O)cc1 (stereo not drawn)	-2%	11%	42µM*	2%	-21%	0%
CCOC(=O)C1(CCOc2ccccc2)CCN(Cc2ccncc2)CC1	-2%	45µM*	-14%	6%	10%	8%
O=C(Nc1cccc(C(F)(F)F)c1)c1ccc2snnc2c1	-1%	.	.	-4%	7%	6%
N#Cc1ccc(C(=O)Nc2nnc(-c3cccs3)o2)cc1	-14%	8%	27µM*	1%	?	-1%
O=C(O)C1=CC[C@@H](c2ccc(Cl)cc2)N(S(=O)(=O)c2ccc(Cl)cc2)[C@H]1c1ccc(Br)cc1	-1%	.	27µM*	?	-28%	7%
CCOc1ccc(/C=C/c2nc(C#N)c(N3CCCCCC3)o2)cc1	66%	.	.	8%	-8%	24%
O=C(CNS(=O)(=O)c1ccccc1)NCC(=O)OCc1ccc(Br)cc1	-1%	7%	12µM*	5%	?	30%
CCOc1ccc(CCNS(=O)(=O)c2ccc(-c3ccc(=O)[nH]n3)o2)cc1OCC	0%	6%	-6%	-4%	-5%	16%
Cn1c(O)c(N=Nc2nc(-c3ccccc3)cs2)c2ccccc21	0%	56µM*	-15%	-9%	-2%	3%
CCn1nccc1NC(=O)c1ccc2sc([C@@H]3O[C@H](CO)[C@H](O)[C@H](O)[C@H]3O)nc2c1	.	.	-11%	.	.	.
O=C(NCCN1C(=O)S/C(=C\c2cccnc2)C1=O)C1=NN(c2ccccc2)C(=O)CC1	7%[57.1 µM]	-21%	3.8µM*	9%	28µM*	25%[57.1 µM]
CN(C)CCCO[C@H]1C([C@H](O)CO)O[C@@H]2OC(C)(C)O[C@@H]21 (stereo partly drawn)	.	.	.	.	.	3%
CCC1C/C(=C\c2cc(OC)c(OC)cc2OC)C(=O)/C(=C/c2cc(OC)c(OC)cc2OC)C1 (stereo not drawn)	-6%	56µM*	23%	-14%	-28%	-3%
O=C(NNC(=O)c1sccc1-n1cccc1)c1ccccc1	-15%	12%	24µM*	3%	-21%	6%[57.1 µM]
COC(=O)C1=C(CSc2nc3c(cc2C#N)CN(C)CC3)OC(N)=C(C#N)C1c1ccccc1F (stereo not drawn)	7%	22µM*	-16%	8%	10%	?
Cn1nnnc1SCC1=C(C(=O)O)N2C(=O)C(NC(=O)C(OC=O)c3ccccc3)C2SC1 (stereo not drawn)	.	-73%	.	.	?	.
CC1(C)CC(=O)C(C(=O)/C=C/NCCc2ccccc2)C(=O)C1	-4%[57.1 µM]	7%	-3%	7%	3%	9%[57.1 µM]
O=C1CC(c2ccc3c(c2)OCCO3)Oc2ccc([N+](=O)[O-])cc21 (stereo not drawn)	-6%	4%	-17%	8%	20µM*	7%
Cc1cc(N2C(=O)C=CC2=O)c([N+](=O)[O-])cc1C	10%	-98%	6µM*	5%	32µM*	2.8µM*
CC(=O)Nc1ccc(SC[C@H](CC(C)C)N2CCN(CC(C)C)CCC2=O)cc1	-4%	-5%	27µM*	-1%[38.3 µM]	-23%	35%
Cc1cc(OC(=O)c2ccco2)c(Sc2ccccc2[N+](=O)[O-])c(=O)o1	-4%[57.1 µM]	?	5.3µM*	-6%	?	-5%[57.1 µM]
Cc1ccc(NC(=S)N/N=C2\CC3CC=CC23)c(C)c1 (stereo not drawn)	-9%	32µM*	?	-4%	?	?
SMILES	TrxR1 substrate	Sfp PPTase inh	PLK1 PBD block	IDH1 R132H inh	VDR inhibitor	rTrxR1 inhibitor
COc1cc2c(cc1OC)C(c1cc3cc4c(cc3[nH]c1=O)OCO4)N(C(=O)C1CC1)CC2 (stereo not drawn)	23%	40µM*	1%	11%	-12%	2%
NCCCC[C@H](NC(=O)[C@H](CS)NC(=O)[C@@H](N)Cc1cnc[nH]1)C(=O)N[C@@H](Cc1ccccc1)C(=O)N[C@@H](Cc1c[nH]c2ccccc12)C(=O)N[C@@H](Cc1c[nH]c2ccccc12)C(=O)O	.	14%	.	.	-15%	.
O=c1cc(/C=C/c2ccccc2)oc2c1ccc1ccccc12	79%	79µM*	1%	2%	?	?
Cc1cccc(NNC(N)=S)c1C	0%	40µM*	-8%	-12%	?	2%
O=C(C(=O)N1CCN(c2cccc(Cl)c2)CC1)N1CCCCC1	6%[57.1 µM]	2%	-17%	6%	2%	18%[57.1 µM]
O=C(/C=C/c1ccccc1)c1cc(Br)ccc(=O)c1O	-10%	16µM*	27µM*	5%	22µM*	?
COC(=O)c1ccc(NC(=O)c2ccc(NC(=O)c3ccco3)cc2)cc1	12%	-17%	2%	-8%	19%	28%
CCC(=O)Nc1ccc(C2C(=O)c3ccccc3C2=O)cc1	-14%	6%	24µM*	1%	-11%	-13%
C[C@H]1Cc2c(-c3ccccc3)nc3c(c2CO1)CN(S(=O)(=O)c1ccc(C#N)cc1)CC3	.	1%	.	.	.	.
COc1ccc(OC)c(CNC(=O)CN(c2ccc(C)cc2)S(=O)(=O)N(C)C)c1	6%	.	.	4%	5%	18%
Cc1cccc(NC(=O)CCS(=O)(=O)c2cc3c(cc2Cl)NC(=O)CO3)c1	-16%	26%	12µM*	4%	?	-15%
O=C(Oc1ccc(C(=S)N2CCOCC2)cc1)c1ccccc1F	2%	25µM*	21µM*	15%	?	10%
CC(C)(C)c1ccc(C(=S)N2CCN(c3ccccc3)CC2)cc1	6%	50µM*	24µM*	0%	?	25%
CCOc1ccc(CCNC(=O)C2Cc3ccccc3N2C(=O)CC)cc1 (stereo not drawn)	9%[57.1 µM]	.	.	-19%	8%	22%[57.1 µM]
Nc1c(C(=O)O)sc2nc(-c3ccc(F)cc3)cc(-c3ccccc3)c12	-1%	50µM*	30µM*	-2%	-29%	-15%
CC(C)C[C@H](NC(=O)[C@H](C)NC(=O)CNC(=O)[C@H](CCCCN)NC(=O)[C@H](CCCN=C(N)N)NC(=O)[C@H](C)NC(=O)[C@H](Cc1ccccc1)NC(=O)[C@@H](N)CCCN=C(N)N)C(=O)N[C@@H](CCCN=C(N)N)C(=O)N[C@@H](CCC(N)=O)C(=O)N[C@@H](CCCCN)C(=O)N[C@@H](CC(N)=O)C(=O)N[C@H](C(N)=O)C(C)C	.	-12%	.	.	6%	.
O=C1Nc2ccccc2C1=Nc1ccc(S(=O)(=O)Nc2nccs2)cc1	-19%[57.1 µM]	9%	27µM*	-19%	-14%	18%[57.1 µM]
CCC(C)(C(=O)NC1CCCCC1)N(C(=O)CC1NC(=O)NC1=O)c1c(C)n(C)n(-c2ccccc2)c1=O (stereo not drawn)	4%[57.1 µM]	3%	1%	-3%	-10%	12%[57.1 µM]
Cc1nc2sc3c(c2c(=O)[nH]1)CCC3	-4%	-1%	-2%	-3%	4%	7%
Cc1ccc(-n2ncc(C(=O)NCCCN3CCc4ccccc4C3)c2C2CCN(C(=O)OC(C)(C)C)CC2)c(C)c1	-6%	.	.	0%	1%	12%
